Sampled rows, rich in hits. Any-hit rate of the full collection: about 3.9%.
3CLpro inhibitor: SARS-CoV 3CLpro protease inhibition; AID 1706; P0C6X7; hit rate 0.14% among 290,000; recombinant SARS-CoV 3CLpro, quenched FRET peptide cleavage; inhibition, % at 6 µM; in the data active means inhibition above about 12%
BoNT F protease: blocks Botulinum neurotoxin F light chain protease | Multiplex microsphere protease cleavage assay, flow cytometry | inhibition, % at 10 µM | hit rate 0.22% among 360,000 | AID 588497; in the data active means inhibition above about 35%, passing the limit was not always enough; inconclusive means no clear call, values can overlap the other calls
BoNT-A LC inh2: inhibitors of Botulinum neurotoxin A light chain protease; multiplex microsphere protease substrate cleavage, flow cytometry; inhibition, % at 10 µM; hit rate 0.17% among 360,000; AID 588499; in the data active means inhibition above about 30%; inconclusive means no clear call, values can overlap the other calls
Bead autofluor: flagged as autofluorescent in microsphere protease counterscreen; compound autofluorescence counterscreen, microsphere flow cytometry; active compounds read high; fluorescence intensity (test concentration not listed); hit rate 3.1% among 360,000; in the data active means fluorescence intensity above about 16000; inconclusive means no clear call, values can overlap the other calls
CCHF vOTU inh-1: CCHFV vOTU protease inhibition; Pep-AMC fluorescence; inhibition, % at 11.5 µM; hit rate 0.55% among 370,000; AID 651958
Anthrax LF inh2: inhibitors of Bacillus anthracis lethal factor protease. P15917. multiplex microsphere protease cleavage assay, LF. inhibition, % at 10 µM. hit rate 0.12% among 360,000. AID 588501; in the data active means inhibition above about 30%; inconclusive means no clear call, values can overlap the other calls
Target sequence (P15917 whole entry, looked up): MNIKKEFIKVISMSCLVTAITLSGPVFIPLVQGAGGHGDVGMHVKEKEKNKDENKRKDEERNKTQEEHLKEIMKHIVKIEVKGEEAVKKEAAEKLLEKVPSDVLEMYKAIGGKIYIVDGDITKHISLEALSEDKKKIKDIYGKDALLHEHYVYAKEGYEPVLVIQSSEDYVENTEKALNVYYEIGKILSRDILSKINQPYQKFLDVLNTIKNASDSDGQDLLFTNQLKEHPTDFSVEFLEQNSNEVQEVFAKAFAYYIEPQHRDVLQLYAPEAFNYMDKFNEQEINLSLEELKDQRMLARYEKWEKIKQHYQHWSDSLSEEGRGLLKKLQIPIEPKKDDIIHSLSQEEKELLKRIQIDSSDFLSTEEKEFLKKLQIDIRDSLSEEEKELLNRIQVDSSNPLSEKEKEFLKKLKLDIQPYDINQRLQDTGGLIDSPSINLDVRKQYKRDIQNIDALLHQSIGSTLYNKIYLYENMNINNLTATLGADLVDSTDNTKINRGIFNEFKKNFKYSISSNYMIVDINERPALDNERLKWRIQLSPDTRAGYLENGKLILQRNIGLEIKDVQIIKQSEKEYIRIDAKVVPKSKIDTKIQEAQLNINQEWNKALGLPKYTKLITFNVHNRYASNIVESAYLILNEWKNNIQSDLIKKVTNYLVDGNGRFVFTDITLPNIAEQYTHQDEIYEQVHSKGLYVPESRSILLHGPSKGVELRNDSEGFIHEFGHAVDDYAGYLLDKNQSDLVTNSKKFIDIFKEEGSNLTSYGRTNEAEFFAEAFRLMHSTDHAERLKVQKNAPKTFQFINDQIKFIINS
CCHF vOTU inh-2: CCHFV vOTU protease inhibition, confirmation | Recombinant CCHFV vOTU, Pep-AMC fluorescence | inhibition, % at 11.5 µM | shares compounds with CCHF vOTU inh-1 | AID 686976 | hit rate 17% among 1,900
Hits are given with their value; - = inactive; ? = inconclusive; . = not tested or not shown. Unless noted, no stated cut-off is given here; in the data, active means inhibition above about 30%; inactive means the rest.

SMILES	3CLpro inhibitor	BoNT F protease	BoNT-A LC inh2	Bead autofluor	CCHF vOTU inh-1	Anthrax LF inh2	CCHF vOTU inh-2
O=c1[nH]nc(CNc2ccc(O)cc2)c2ccccc12	-	-	-	-	53	-	-
CN1C(C(=O)Nc2cccc(O)c2)=CC(c2cccs2)=NS1(=O)=O	-	-	-	-	33	-	-
CC1CCc2c(sc(/N=C/c3ccco3)c2C(N)=O)C1 (stereo not drawn)	-	?	-	-	-	-	.
CCc1nc(NCc2ccccn2)c2oc3ccccc3c2n1	.	-	-	-	-	-	.
COC(=O)C[C@@H]1C=C[C@@H](NC(=O)c2ccccc2F)[C@@H](CO)O1	.	.	.	.	-	.	.
COCCNC(=O)c1c(N)[nH]c(C(=O)c2ccc(Br)cc2)c1-c1ccc(Br)cc1	.	.	.	.	-	.	.
CCCCc1c(-c2ccccc2F)ncn1CCc1ccccc1OC	.	-	-	-	37	-	-
CCCCCC(=O)C(=O)c1ccc(O)cc1O	-	-	-	-	-	-	.
O=C1C=C(N2CC2)c2ccccc2C1=O	.	-	-	-	105	-	92
C/C(=C\C(=O)c1cccnc1)Nc1ccc(O)cc1	-	-	-	-	95	-	-
COc1cc(NCCCCC(C)N)c2nccc(C)c2c1 (stereo not drawn)	.	-	-	-	57	-	45
O=c1c2ccccc2n(Cc2ccno2)n1[C@@H](Cc1ccccc1)Cn1cc(-c2ccc(-c3ccccc3)cc2)nn1	.	.	.	.	-	.	.
CCC1Oc2ccc(C)cc2N(CC(=O)NCc2cc(OC)ccc2OC)C1=O (stereo not drawn)	-	-	-	-	-	-	.
O=C(c1nc[nH]c1C(=O)N1CCc2ccccc2C1)N1CCc2ccccc2C1	.	-	-	-	43.3	-	-
Cc1ccc(S(=O)(=O)N2C(c3ccc(Cl)c(Cl)c3)CC=C(C(=O)O)C2c2ccc(Cl)cc2)cc1 (stereo not drawn)	.	.	.	.	35	.	-
O=C(NCCCN1CCCC1=O)c1cccc(S(=O)(=O)Nc2ccccc2Cl)c1	.	-	-	-	-	-	.
Cc1ccc(NC(=S)N(Cc2ccc(Br)cc2)Cc2ccc(C(=O)O)cc2)cc1C	-	-	-	-	31	-	-
CCCCC[C@@H](C)N1C[C@H](COCc2ccccc2)Oc2cc(N3CC[C@@H](O)C3)ccc2S1(=O)=O	.	-	-	-	41	-	-
Cc1cc(Cl)ccc1NNC(=O)c1c(C)noc1C	-	?	-	-	-	-	.
CCOC(=O)[C@@]12CCCC3=C1N(CCC3)C(=O)[C@H]2CC(=O)NCc1ccc(C)o1	.	.	.	.	-	.	.
CCc1noc(C)c1C(=O)Nc1ccc(Cl)c(S(=O)(=O)N2CCCCC2)c1	.	-	-	-	32	-	-
COC(=O)c1ccc(CN(C(=O)N2CCN(C)CC2)S(=O)(=O)c2ccc(C)cc2)cc1	.	-	-	-	45	-	-
CCOC(=O)C1(Cc2cccc(OC)c2)CCN(Cc2cccc(O)c2)CC1	-	-	-	-	31	-	-
O=C(CCCn1c(=O)oc2ccccc21)N1CCc2ccccc2C1	-	-	-	-	35	-	-
COc1cccc(CN(C)C(=O)c2ccccc2SCC(=O)N2CCCC2)c1	.	-	-	-	-	-	.
SMILES	3CLpro inhibitor	BoNT F protease	BoNT-A LC inh2	Bead autofluor	CCHF vOTU inh-1	Anthrax LF inh2	CCHF vOTU inh-2
Cn1c(=O)c2c(-c3ccccc3)n(-c3ccc(N)cc3)cc2n(C)c1=O	.	-	-	-	98	-	92
CCN(CC)C(=O)[C@H]1C[C@H](CC(=O)NCc2cccc(C(F)(F)F)c2)C(=O)N2CCc3c([nH]c4ccc(Cl)cc34)[C@]12C	.	-	-	-	31.6	-	-
CCCCCNC(=O)C(c1ccc(C(F)(F)F)cc1)n1c(=O)c(-c2ccco2)nc2ccccc21 (stereo not drawn)	.	.	.	.	31	.	-
Cc1ccc(C)c(N2CCN(C(=O)c3ccc4nc(-c5ccco5)c(-c5ccco5)nc4c3)CC2)c1	-	-	-	-	44	-	-
CCCCC[C@H](C)N1C[C@@H](COCc2ccccc2)Oc2cc(N3CCC[C@H]3C(N)=O)ccc2S1(=O)=O	.	-	-	-	35	-	-
COC(=O)[C@]12C[C@H](CC(=O)NCCC(C)C)C(=O)N(CCC3=CCCCC3)C1=C[C@H](C(C)(C)C)O[C@@H]2C	.	.	.	.	30	.	-
CC(C)C(=O)NCc1cc(-c2ccccc2)no1	-	-	-	-	-	-	.
C=CCn1c(Cc2cccs2)nnc1SCC(=O)c1ccc(F)cc1	-	-	-	-	-	-	.
CC(=O)N(C1=C(N)C(=O)c2ccccc2C1=O)c1ccccc1	-	-	-	-	73	-	64
C[C@H](CO)N1C[C@H](C)[C@@H](CN(C)Cc2ccc(-c3ccccc3)cc2)Oc2ncc(C#C[C@@H](C)O)cc2C1=O	.	-	-	-	32.8	-	-
COC(=O)c1cc(NC(=O)Cc2cc(OC)c(OC)c(OC)c2)cc(C(=O)OC)c1	-	-	-	-	-	-	.

Assay outcomes as filed in PubChem.
